Experimental data taken from PubChem BioAssay AID2449 (National Center for Advancing Translational Sciences (NCATS), 2010).
Some of the results follow. Records with an inconclusive call do not appear. Active and inactive are the calls of the source. Calls come from the whole dose curve.

biological target: Peroxisome proliferator-activated receptor gamma (Homo sapiens) (UniProt P37231); experiment: PPAR gamma Selectivity Assay For Inhibitors of the Interaction of Thyroid Hormone Receptor and Steroid Receptor Coregulator 2; settings: PPARg LBD / Texas Red DRIP-2 peptide, fluorescence polarization, 3 h
Sequence (P37231 whole entry, looked up, the tested form may be a part): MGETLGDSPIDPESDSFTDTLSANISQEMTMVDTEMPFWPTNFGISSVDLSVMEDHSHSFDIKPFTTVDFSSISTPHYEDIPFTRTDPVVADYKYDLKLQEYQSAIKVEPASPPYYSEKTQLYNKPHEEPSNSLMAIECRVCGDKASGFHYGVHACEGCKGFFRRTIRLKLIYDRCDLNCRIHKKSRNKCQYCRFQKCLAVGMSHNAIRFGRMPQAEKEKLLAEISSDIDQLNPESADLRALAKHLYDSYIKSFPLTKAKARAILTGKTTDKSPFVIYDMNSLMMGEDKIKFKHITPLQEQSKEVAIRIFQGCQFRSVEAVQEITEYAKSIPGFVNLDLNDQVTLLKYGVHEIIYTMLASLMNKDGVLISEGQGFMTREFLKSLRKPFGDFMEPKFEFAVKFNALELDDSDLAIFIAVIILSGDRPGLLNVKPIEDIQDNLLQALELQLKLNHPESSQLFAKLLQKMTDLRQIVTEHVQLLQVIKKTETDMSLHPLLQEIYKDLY
From the text: NIH Molecular Libraries Probe Production Network [MLPCN] NIH Chemical Genomics Center [NCGC] MLPCN Grant: DK058080 Assay Provider: R. Kip Guy, St. Jude Children's Research Hospital NCGC Assay Overview: Thyroid receptor (TR) regulates many homeostatic processes including basal metabolism, cardiovascular function, body weight, and lipid trafficking. TR modulators are potential therapeutics for obesity and hyperlipidemias but current thyroid analogs have undesirable side effects, particularly cardiac stimulation. This secondary assay characterized compounds identified in the qHTS for Inhibitors of the Interaction of Thyroid Hormone Receptor and Steroid Receptor Coregulator 2 (PubChem AID 1485) for selectivity against PPAR gamma. […] Small molecule inhibitors that block the interaction of PPAR and DRIP-2 are detected by a decrease in fluorescence polarization. […]
NCGC Assay Protocol Summary: Twenty uL/well 2 uM PPAR gamma and 10 nM Tx-DRIP-2 peptide in protein buffer (20 mM TRIS, pH 7.5, 100 mM NaCl, 0.01% NP-40, 20 uM roziglitazone, and 4% DMSO) was dispensed into black solid 384-well plates (Costar 3710) using a Biomek FX (Beckman Coulter) liquid handling system. […] The plates were read by an Envision (Perkin Elmer) to detect Texas Red polarization of Tx-DRIP-2 (555 nm excitation and 632 nm emission).

Row | SMILES | outcome
1 | O=C(COC(=O)c1cccc([N+](=O)[O-])c1)NC1C2CC3CC(C2)CC1C3 (stereo unspecified) | inactive
